Values joined by “and” are separate entries in the source; they are usually repeats but may differ in a detail not shown here. Equal entries are not always repeated. Records with an inconclusive call do not appear. Values without a mark were called inactive. Active and inactive are the calls of the source. Calls come from the whole dose curve; as a rule, active = well fitted curve in the direction sought with a large enough effect; inconclusive = small, poorly fitted or top-dose-only effect, or another doubt; inactive = no such curve, though single readings can be large; an effect the other way counts as inactive or inconclusive.
Key:
[1] = molecular target: Cellular tumor antigen p53 (Homo sapiens) (UniProt P04637); assay: Primary qHTS for small molecule compounds that upregulate eGFP-tagged delta133p53alpha (in N-terminal) cells. (AID 2060322); settings: NCI-H358 eGFP-delta133p53alpha fluorescence, 24 h; activation: active compounds read high;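 note: cells pre-induced with doxycycline then dosed without doxycycline; series mostly up to about 56 µM; 0% = DMSO vehicle and 100% = reference activator; nearly all actives have a fitted effect of over 75% in size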
Chain of Cellular tumor antigen p53 (Homo sapiens) (P04637 whole entry, looked up): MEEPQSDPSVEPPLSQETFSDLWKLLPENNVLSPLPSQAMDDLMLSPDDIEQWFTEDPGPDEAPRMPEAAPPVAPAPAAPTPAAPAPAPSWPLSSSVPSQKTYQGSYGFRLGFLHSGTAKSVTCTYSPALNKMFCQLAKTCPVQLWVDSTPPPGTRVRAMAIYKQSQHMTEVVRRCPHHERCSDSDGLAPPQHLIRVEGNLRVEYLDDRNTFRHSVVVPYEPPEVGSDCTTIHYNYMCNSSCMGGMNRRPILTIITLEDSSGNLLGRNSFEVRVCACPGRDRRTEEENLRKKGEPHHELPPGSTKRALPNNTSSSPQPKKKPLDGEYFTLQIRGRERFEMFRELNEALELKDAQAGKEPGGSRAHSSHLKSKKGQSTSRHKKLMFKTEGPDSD
Method in brief: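 NCI-H358 cells pre-induced 24 h with 10 ng/ml doxycycline for eGFP-delta133p53alpha, plated dox-free and exposed 24 h at 37C to titrated compounds. Fixed, Hoechst-stained; gated GFP peak intensity by laser scanning cytometry, normalized to DMSO (0%) and 57.5 uM 5-azacytidine (100%).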

[2] = BET inhibitor-based combinations targeting novel dependencies in MECOM-rearranged (r) AML: SET-2 cell line (AID 2202231); settings: SET-2 AML cells viability, CellTiter-Glo luminescence, 48 h; viability: active compounds read low, concentration not given here; note: nearly all actives have a fitted effect of over 35% in size; note: potency is the fitted concentration of half-maximal effect;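 for viability: plate controls were DMSO treated cells for no effect and wells without cells for full effect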
Method in brief: (§1)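 Readout: CellTiter-Glo luminescence. Exposure: 48 h, 11 concentrations, 500 cells/well. Metric: AUC and within-line Z-AUC after DMSO/empty-well normalization.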

[3] = BET inhibitor-based combinations targeting novel dependencies in MECOM-rearranged (r) AML: OCI-AML3 cell line (AID 2202232); settings: Potency: OCI-AML3 viability; note: nearly all actives have a fitted effect of over 35% in size; note: potency is the fitted concentration of half-maximal effect
Method in brief: as §1

[4] = BET inhibitor-based combinations targeting novel dependencies in MECOM-rearranged (r) AML: AML-194 cell line (AID 2202237; note: nearly all actives have a fitted effect of over 40% in size; note: potency is the fitted concentration of half-maximal effect)
Method in brief: as §1

[5] = BET inhibitor-based combinations targeting novel dependencies in MECOM-rearranged (r) AML: UCSD-AML1 cell line (AID 2202235); note: nearly all actives have a fitted effect of over 40% in size; note: potency is the fitted concentration of half-maximal effect
Method in brief: (§2)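 Seeding density was 500 cells/well, and drug exposure lasted 48 hr under standard culture conditions. Read-out used CellTiter-Glo reagent with a 15 min room-temperature incubation before luminescence measurement; AUC and Z-AUC summarize the normalized responses.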

[6] = BET inhibitor-based combinations targeting novel dependencies in MECOM-rearranged (r) AML: AML-191 cell line (AID 2202236; note: nearly all actives have a fitted effect of over 35% in size; note: potency is the fitted concentration of half-maximal effect)
Method in brief: as §1

[7] = BET inhibitor-based combinations targeting novel dependencies in MECOM-rearranged (r) AML: HNT-34 cell line (AID 2202234); note: nearly all actives have a fitted effect of over 35% in size; note: potency is the fitted concentration of half-maximal effect
Method in brief: as §2

SMILES	activation [1]	viability [2] [%]	Potency [3]	Potency [4]	Potency [5]	Potency [6]	Potency [2]	Potency [7]
CCCNS(=O)(=O)Nc1ncnc(OCCOc2ncc(Br)cn2)c1-c1ccc(Br)cc1	-5.9%	97.8	inactive	inactive	–	–	–	–
CCC(C)(C)c1ccc(CC(C)CN2C[C@@H](C)O[C@@H](C)C2)cc1 (some centres not stated)	-16.4%	82.6	inactive	inactive	inactive	–	–	–
COc1ccc(COc2cc3oc(=O)c4cc(C(C)O)ccc4c3cc2OC)cc1 (configuration not stated)	0.91%	86.4	14.8 µM (active)	–	–	20.9 µM (active)	–	–
COc1cccc2c1C(=O)c1c(O)c3c(c(O)c1C2=O)C[C@@](O)(C(=O)CO)C[C@@H]3O[C@H]1C[C@H](N)[C@H](OC2CCCCO2)[C@H](C)O1 (some centres not stated)	3.12%	–	0.186 µM (active)	332 nM (active) and 296 nM (active)	209 nM (active) and 263 nM (active)	118 nM (active) and 372 nM (active)	1.32 µM (active) and 833 nM (active)	332 nM (active) and 235 nM (active)
C[C@@H]1CN(c2c(F)c(N)c3c(=O)c(C(=O)O)cn(C4CC4)c3c2F)C[C@H](C)N1	22.7%	102	inactive	inactive	inactive	inactive	–	inactive
O=C1c2cccc(O)c2C(=O)c2c(O)cc(CO)cc21	-5.26%	116	inactive	inactive	inactive	inactive	–	inactive
COc1ccc(CC2=NN3C([C@@H](CCc4ccccc4)[C@@H](C)O)=NC(C)C3C(=O)N2)cc1OC (some centres not stated)	-13.9%	101	7.42 µM (active)	inactive	inactive	16.6 µM (active)	–	18.6 µM (active)
CC(NCCc1ccc(O)cc1)C(O)c1ccc(O)cc1 (configuration not stated)	-5.46%	112	inactive	inactive	inactive	inactive	–	inactive
COc1ccc(-c2oc3c(CC=C(C)C)c(O)cc(O)c3c(=O)c2O)cc1	-9.57%	97	inactive	inactive	inactive	inactive	–	inactive
CC(C)(C)NC(=O)[C@H]1CC[C@H]2[C@@H]3CC[C@H]4NC(=O)C=C[C@]4(C)[C@H]3CC[C@]12C	-14.2% and -4.21%	98.4	inactive	inactive	inactive	inactive	–	inactive
NC(N)=NC(N)=NCCc1ccccc1	-18.4% and -5.97%	–	16.6 µM (active)	inactive	–	–	13.2 µM (active)	inactive
NC(=O)c1cccc(-c2cccc(OC(=O)NC3CCCCC3)c2)c1	-16.3%	103	inactive	inactive	inactive	inactive	–	inactive
c1ccc2c(-c3cnn4cc(-c5ccc(N6CCNCC6)cc5)cnc34)ccnc2c1	75.9%	–	2.95 µM (active)	2.63 µM (active)	2.95 µM (active)	2.63 µM (active)	3.32 µM (active)	4.68 µM (active)
Cc1cccc(N(C)C(=S)Oc2ccc3ccccc3c2)c1	2.82% and 1.76%	85.9	inactive	inactive	–	–	–	inactive
CC(C)OC(=O)C(C(=O)OC(C)C)=C1SC=CS1	3.95% and 27.9%	105	inactive	inactive	–	inactive	–	inactive
COc1ccc(CCN(C)CCCOc2ccc(S(=O)(=O)c3[nH]c4ccccc4c3C(C)C)cc2)cc1OC	-2.61%	–	16.6 µM (active)	14.8 µM (active)	14.8 µM (active)	18.6 µM (active)	26.3 µM (active)	18.6 µM (active)
c1cc(-c2sc(-c3ccncc3)c(-c3ccncc3)c2-c2ccncc2)ccn1	6.76%	103	inactive	inactive	–	inactive	–	–
O=C(O)CCCCC(CCSCc1ccccc1)SCc1ccccc1 (configuration not stated)	1.42%	107	inactive	inactive	inactive	inactive	–	inactive
COc1c(N2C[C@@H]3CCCN[C@H]3C2)c(F)cc2c(=O)c(C(=O)O)cn(C3CC3)c12	0.987%	–	inactive	inactive	–	inactive	14.8 µM (active)	inactive

— PubChem BioAssay (NCATS)
